Reference: PubChem BioAssay (NCI)
The panel holds about 83,000 compounds, 20% with a hit somewhere; the sample as a whole holds those more often.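 Single-concentration screen, 48 h exposure, 96-well plates. Endpoint: percent growth. Below 10 = active.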 Activity calls are given as the source filed them.

Legend:
Assay in all cases: NCI-60 one-dose screen, 48 h (100 = growth as untreated, 0 = no growth, -100 = all killed)
Conditions in all cases: 10 µM unless noted
[1] = test system: HCT-15 colon
[2] = test system: HT29 colon
[3] = test system: SNB-75 CNS
[4] = test system: SNB-19 CNS
[5] = test system: U251 CNS
[6] = test system: PC-3 prostate
[7] = test system: SK-MEL-5 melanoma
[8] = test system: UACC-62 melanoma
[9] = test system: LOX IMVI melanoma
[10] = test system: SK-MEL-28 melanoma
[11] = test system: SK-MEL-2 melanoma
[12] = test system: EKVX NSCLC
[13] = test system: SN12C renal
[14] = test system: UO-31 renal
[15] = test system: TK-10 renal
[16] = test system: ACHN renal
[17] = test system: CAKI-1 renal
[18] = test system: A498 renal
[19] = test system: CCRF-CEM leukemia
[20] = test system: MOLT-4 leukemia

Measured: growth

O=C1/C(=C/c2ccc(C(F)(F)F)cc2)COc2ccc(O)cc21
active: [9] 2.9% | [19] 3.29% | [20] 4.15%
inactive: [1] 40.6% | [2] 44.2% | [3] 81.1% | [4] 85.3% | [5] 52.3% | [6] 70.3% | [7] 97.4% | [8] 80.2% | [10] 100% | [11] 99.7% | [12] 96.3% | [13] 69.3% | [14] 44.8% | [15] 99.2% | [16] 91.3% | [17] 71.9% | [18] 109%

CCn1cc(C(=O)NN=C2CCCCCC2)c(=O)c2ccc(C)nc21
inactive: [1] 86.2% | [2] 99.7% | [3] 76.2% | [4] 88.5% | [5] 94.6% | [6] 82.7% | [7] 87.1% | [8] 73.2% | [9] 95% | [10] 93.8% | [11] 105% | [12] 93.2% | [13] 85.5% | [14] 75.2% | [15] 95.7% | [16] 84.7% | [17] 79.9% | [18] 58% | [19] 91.7% | [20] 71%

COc1ccc2cc(-c3ccc(-c4ccc(C(=N)N)s4)s3)ccc2c1
active: [1] -81.6% | [2] -70.8% | [4] -26.8% | [5] -85.9% | [8] -16.3% | [9] -58.2% | [12] 0.97% | [13] -55.2% | [19] -14% | [20] 1.6%
inactive: [3] 21% | [6] 23.1% | [7] 95.1% | [10] 109% | [11] 95.3% | [14] 36.6% | [15] 89.6% | [16] 27% | [17] 88.8% | [18] 73.6%

CC(C)(C)c1cc(C=Nc2cccc(C(F)(F)F)c2)c(O)c(C(C)(C)C)c1
inactive: [1] 83.7% | [2] 81% | [3] 83.6% | [4] 93.9% | [5] 77.6% | [6] 80.2% | [7] 99.9% | [8] 101% | [9] 101% | [10] 107% | [11] 102% | [12] 107% | [13] 98.8% | [14] 80.7% | [15] 84.8% | [16] 111% | [17] 90.4% | [18] 108% | [19] 62.5% | [20] 85.3%

O=c1oc2c(cnc3ccccc32)cc1-c1cccs1
inactive: [1] 112% | [2] 111% | [3] 92% | [4] 101% | [5] 99.4% | [6] 97.3% | [7] 101% | [8] 101% | [9] 106% | [10] 115% | [11] 108% | [12] 103% | [13] 98.4% | [14] 88.3% | [15] 106% | [16] 102% | [17] 88.9% | [18] 107% | [19] 103% | [20] 102%

COc1ccc2[nH]cc(-c3nc(-c4cn(C)c5ccncc45)cs3)c2c1
active: [1] -47.7% | [2] -33.6% | [5] -71.5% | [9] -88.3% | [12] -14.1% | [19] -20.3%
inactive: [3] 110% | [4] 14.6% | [6] 48.5% | [7] 50.2% | [8] 101% | [10] 91.4% | [11] 93% | [13] 96.2% | [14] 77.6% | [15] 78.6% | [16] 83.9% | [17] 67.2% | [18] 89.1% | [20] 63%

COc1cc(C2C3=C(COC3=O)N(CCO)c3cc4c(cc32)OCCO4)cc(OC)c1OC (stereo not given)
active: [1] 6.81% | [2] -25.4% | [3] -5.04% | [4] 7.63% | [5] 9.63% | [7] -30.9% | [8] 6.33% | [18] -28.8% | [20] 8.21%
inactive: [6] 14.3% | [9] 17.7% | [10] 42.8% | [11] 58.5% | [12] 45.7% | [13] 23.8% | [14] 54.3% | [15] 60.3% | [16] 20.7% | [17] 41.3% | [19] 13.2%

S=c1ssnc1-c1cccs1
inactive: [1] 99% | [2] 105% | [3] 97.1% | [4] 96.8% | [5] 100% | [6] 94.3% | [7] 57.3% | [8] 90.7% | [9] 92.3% | [10] 112% | [11] 103% | [12] 104% | [13] 106% | [14] 99.9% | [15] 99.5% | [16] 107% | [17] 92.1% | [18] 23.4% | [19] 97.5% | [20] 84.9%

CCOC(=O)C/C(=N\Nc1cc(=O)[nH]c2ccc(Cl)cc12)C(=O)OCC
inactive: [1] 105% | [2] 109% | [3] 96.7% | [4] 94.9% | [5] 107% | [6] 88.3% | [7] 98.7% | [8] 92.5% | [9] 95.7% | [10] 103% | [11] 116% | [12] 105% | [13] 94.9% | [14] 83.7% | [15] 104% | [16] 99.3% | [17] 92.4% | [18] 108%
active: [19] -51.5% | [20] -0.305%

COc1cc2c3c(n(CCCCNCCCn4c5c(c6cc(OC)c(OC)cc6c4=O)C(=O)c4cc6c(cc4-5)OCO6)c(=O)c2cc1OC)-c1cc2c(cc1C3=O)OCO2
inactive: [1] 99.6% | [2] 93.3% | [3] 91% | [4] 102% | [5] 91.6% | [6] 93% | [7] 102% | [8] 96.8% | [9] 95.2% | [10] 109% | [11] 114% | [12] 90.3% | [13] 102% | [14] 84.1% | [15] 100% | [16] 95% | [17] 93.3% | [18] 103% | [19] 101% | [20] 96.5%

Cc1ccc(/C=C/C(=O)c2ccc(NC(=O)CSc3nc4c([nH]3)c(=O)n(C)c(=O)n4C)cc2)c(C)c1
inactive: [1] 70.7% | [2] 53.3% | [3] 18.9% | [6] 49.3% | [7] 69.5% | [8] 69.5% | [9] 39.1% | [10] 62.2% | [11] 91.9% | [12] 78.1% | [13] 57.1% | [14] 70.4% | [15] 83.5% | [16] 38.8% | [17] 48.1% | [18] 40.2% | [19] 65.3% | [20] 62.1%
active: [4] 0.886% | [5] -67.5%

CCCCCCNc1nc(NCCCCCC)c2[nH]c(NCCCCCC)nc2n1
active: [3] -8.09% | [5] -32.8% | [9] 1.23% | [19] -29.6% | [20] -12.5%
inactive: [1] 88.1% | [2] 36.6% | [4] 89.8% | [6] 18.7% | [7] 78.1% | [8] 81.2% | [10] 98.2% | [11] 30.2% | [12] 44% | [13] 26.5% | [14] 80.9% | [15] 116% | [16] 100% | [17] 74.1% | [18] 40.3%

Cc1ccc(Nc2nc(-c3ccc(F)cc3)c(C#N)c(=O)n2C)cc1
inactive: [1] 55% | [2] 78.2% | [3] 30% | [4] 56.2% | [5] 68.2% | [6] 67.9% | [7] 77.2% | [8] 51.8% | [9] 74.3% | [10] 74.1% | [11] 70.8% | [12] 54.6% | [13] 62.9% | [14] 44.8% | [15] 55.4% | [16] 63% | [17] 59.3% | [18] 42.7% | [19] 98.8% | [20] 81.5%

COc1ccc(/C(C)=C(\c2ccc(OCCN3CCCCCC3)cc2)c2ccc(OC(=O)c3ccccc3)cc2)cc1
inactive: [1] 12.1% | [3] 83.3% | [4] 62.8% | [5] 31.7% | [6] 39.6% | [7] 42.8% | [8] 19.1% | [10] 54.9% | [11] 54.6% | [12] 74.4% | [13] 56.2% | [14] 26.2% | [15] 74.5% | [16] 72.3% | [17] 52.9% | [18] 82.1% | [19] 26.8% | [20] 17.4%
active: [2] -3.62% | [9] -51%

COc1cc(C(=O)/C=C/c2ccc(N3CCN(C)CC3)cc2)cc(OC)c1OC
inactive: [1] 92.5% | [2] 94.7% | [3] 82.2% | [4] 95.3% | [5] 99.5% | [6] 99.3% | [7] 103% | [8] 86.8% | [9] 90.4% | [10] 103% | [11] 107% | [12] 88.6% | [13] 98.5% | [14] 73.2% | [15] 110% | [16] 97.6% | [17] 90.9% | [18] 108% | [19] 105% | [20] 98%
